Compound activity: PubChem BioAssay, National Center for Advancing Translational Sciences (NCATS)
FLuc counter: qHTS profiling assay for firefly luciferase inhibitor/activator using purifed enzyme and Km concentrations of substrates (counterscreen for miR-21 project) | Luciferin 4-monooxygenase (Photinus pyralis), P08659 | actives 6.9% (n = 360,000) | AID 588342, 2011 | Potency, µM (titrated, usually from 57.5 µM), without a hit: at the highest dose activity change, negative = inhibition, actives largely listed as inhibitors | purified FLuc, Km substrates, luminescence inhibition;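 note: plate controls were vehicle for no effect and reference inhibitor for full effect; nearly all actives have a fitted effect of over 55% in size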
Target sequence (P08659 whole entry, looked up): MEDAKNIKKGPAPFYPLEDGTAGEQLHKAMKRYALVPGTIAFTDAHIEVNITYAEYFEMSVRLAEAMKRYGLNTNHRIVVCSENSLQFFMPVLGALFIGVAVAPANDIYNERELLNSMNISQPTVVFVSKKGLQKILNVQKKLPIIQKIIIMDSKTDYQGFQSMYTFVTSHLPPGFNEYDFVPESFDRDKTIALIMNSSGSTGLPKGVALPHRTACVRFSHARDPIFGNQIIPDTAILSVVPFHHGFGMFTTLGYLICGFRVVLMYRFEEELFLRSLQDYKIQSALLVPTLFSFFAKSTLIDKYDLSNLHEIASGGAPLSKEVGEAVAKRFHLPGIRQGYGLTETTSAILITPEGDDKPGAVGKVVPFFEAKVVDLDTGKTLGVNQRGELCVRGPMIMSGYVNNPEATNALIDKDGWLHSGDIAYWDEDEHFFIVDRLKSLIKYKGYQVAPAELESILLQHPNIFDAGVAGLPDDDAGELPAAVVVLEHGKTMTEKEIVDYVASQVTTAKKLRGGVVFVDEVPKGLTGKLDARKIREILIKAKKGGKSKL
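Purified P. pyralis luciferase, 10 nM final, with Km-level 10 uM D-luciferin and 10 uM ATP in 50 mM Tris acetate pH 7.5, 10 mM Mg acetate, 0.01% Tween-20, 0.05% BSA; 6-point qHTS titration about 60 µM downward; luminescence read.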
NPC1 promoter act: qHTS Assay for NPC1 Promoter Activators | Huh7 NPC1 promoter luciferase reporter, 24 h | Potency, µM (top dose mostly 9.22 µM), for inactives: at the highest dose activation, hits mostly activators | actives 2.4% (n = 320,000) | AID 485313, 2010; note: % of control where 0% means no effect; nearly all actives have a fitted effect of over 60% in size
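Huh7 reporter cells (NPC1 promoter driving luciferase) are dosed with compound for 24 h at 37 °C, 5% CO2; luciferase detection reagent is then added and luminescence measured after 10 min at ambient temperature.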
SMN2 splice up: qHTS Assay for Enhancers of SMN2 Splice Variant Expression | HEK293 SMN2-luciferase splicing reporter, luminescence, 30-36 h | AID 1458, 2008 | actives 2.8% (n = 210,000) | Potency, µM (highest dose often 46.1 µM), for inactives: at the highest dose activity change, positive = activation, most hits filed as activators; note: % of control where 0% means no effect; nearly all actives have a fitted effect of over 55% in size
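HEK293 cells carry an SMN2 […]–luciferase reporter in which exon 7 inclusion puts luciferase in frame. Cells were plated 10-12 h before compound addition, then incubated 30-36 h at 37C. ONE-Glo luminescence was read; sodium butyrate at 4.5 mM final served as control.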
ELG1 genotoxic: qHTS screen for small molecules that induce genotoxicity in human embryonic kidney (HEK293T) cells expressing luciferase-tagged ELG1 | HEK293T ELG1-luciferase reporter, luminescence, 16 h | Potency, µM (doses to about 46 µM), inactives show top-dose activity change, positive = activation, hits mostly activators | actives 1.3% (n = 330,000) | AID 504466, 2011; note: % of control where 0% means no effect; nearly all actives have a fitted effect of over 60% in size
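16 hr compound incubation (37 °C, 5% CO2) of HEK293T cells carrying luciferase-tagged ELG1; luciferase then measured by ONE-Glo luminescence after 30 min at RT.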
Rab9 prom act: qHTS Assay for Rab9 Promoter Activators | Huh7 Rab9 promoter-luciferase reporter, luminescence, 24 h | Potency, µM (series often up to 9.22 µM), inactives show top-dose activation, negative = inhibition, usual class: activators | actives 2.8% (n = 320,000) | AID 485297, 2010; note: % of control where 0% means no effect; nearly all actives have a fitted effect of over 60% in size
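Quantitative HTS format; Huh7 Rab9-luciferase reporter cells (1500/well) receive compound 2 h post-plating, incubate 24 h at 37 °C, then get luciferase reagent for 10 min before luminescence reading.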
ELG1 repair inh: qHTS screen for small molecules that inhibit ELG1-dependent DNA repair in human embryonic kidney (HEK293T) cells expressing luciferase-tagged ELG1; HEK293T ELG1-luciferase reporter, luminescence, 16 h; DNA damage induced by 5-fluorouridine; Potency, µM (series often up to 46.1 µM), for inactives: top-dose activity change, negative = inhibition, actives largely listed as inhibitors; actives 2.3% (n = 330,000); note: % is set by controls: 0 for no effect and ±100 for the full control effect; nearly all actives have a fitted effect of over 55% in size
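DMSO vehicle served as the neutral condition. Each well held 2,000 cells given 5-fluorouridine plus compound; after 16 hr at 37 °C/5% CO2, ONE-Glo was added and luciferase measured 30 min later.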
* hit, by the source's call; ? = inconclusive; / = not tested or not shown; [ ] = remark or other dose. Shown are actives, neighbours in structure and some others; about 9.3% of the full set was active somewhere. Calls come from the whole dose curve; as a rule, active = well fitted curve in the direction sought with a large enough effect; inconclusive = small, poorly fitted or top-dose-only effect, or another doubt; inactive = no such curve, though single readings can be large; an effect the other way counts as inactive or inconclusive. Potency is the fitted concentration of half-maximal effect.

SMILES | FLuc counter | NPC1 promoter act | SMN2 splice up | ELG1 genotoxic | Rab9 prom act | ELG1 repair inh
CCOc1cccc(C(=O)Nc2nnc(-c3ccco3)s2)c1 | 4.8µM* | ? | 2.8µM* | ? | 4µM* | ?
COc1cc(S(=O)(=O)N2CCOCC2)ccc1NC(=O)COC(=O)C12CC3CC(CC(C3)C1)C2 | 13% | -3% | -1% | 0% | -2% | -29%
Cc1ccc(S(=O)(=O)N2CCN(C(=O)c3cc4c(C)nn(-c5ccccc5)c4s3)CC2)cc1 | -1% | -2% | -14% | -6% | -3% | 10µM*
Cc1ccc(C(=O)c2cc3ccccc3o2)cc1C | 4.8µM* | 2.2µM* | ? | 16µM* | 3.5µM* | ?
Cc1nc(-c2ccc(NC(=O)C3CCCCC3)cc2)cs1 | 2.1µM* | 3.2µM* | 25µM* | 2.3µM* | 2.8µM* | ?
COc1ccc(C(=O)Nc2ccccc2C(=O)O)cc1Cl | 5.4µM* | ? | -2%[1.84 µM] | ? | 3.5µM* | ?
CCN(CC)C(=O)C1CCCN(c2ncnc3c2cnn3-c2ccc(Cl)cc2)C1 (stereo unspecified) | 17µM* | -8% | / | -10% | -5% | ?
O=C(OCC(=O)N1CCN(C(=O)c2ccco2)CC1)C1=COCCO1 | 1% | 0% | -3% | -2% | 6% | ?
COc1cc(/C=C(\C#N)c2[nH]nc(N)c2C#N)cc(OC)c1O | -10% | 1% | 17% | 10% | 1% | ?
CC(O)CNC12CC3CC(CC(C3)C1)C2 (stereo unspecified) | -2% | -2% | 5% | -8% | -1% | 0%
Nc1c(C(=O)NCc2ccc(Cl)cc2)sc2nc(-c3ccc(F)cc3)ccc12 | -1% | / | 5% | / | / | /
C=CCn1c(=O)c(C(=O)Nc2ccccc2S(N)(=O)=O)c(O)c2ccccc21 | ? | 2.5µM* | / | ? | 3.2µM* | ?
O=[N+]([O-])c1ccc(/C=N\N2CCN(c3ccc(Cl)cc3)CC2)cc1 | -3% | -2% | 0% | -4% | 2% | 1%
O=C(Nc1nc(-c2ccc(F)cc2)cs1)C1CCCO1 (stereo unspecified) | 12µM* | 18% | 11% | 11% | 23% | ?
Cc1ccc(NC(=O)c2cnc3ccccc3n2)cc1C | 2.4µM* | 0.2µM* | / | ? | 0.5µM* | ?
COc1ccc(/C=C/C(=O)Nc2cc(C)nn2-c2nc3ccccc3[nH]2)cc1 | 1.7µM* | 4µM* | 11µM* | 7% | ? | ?
CC1(C)Cc2ccccc2C(N/N=C/c2cccc(F)c2)=N1 | -14% | -4% | -21% | -2% | -8% | -4%
Cc1ccc(S(=O)(=O)N2CCOC2CNC(=O)C(=O)NCc2ccccc2)cc1 (stereo unspecified) | 5% | -1% | / | -3% | -3% | -14%
CCP(=O)(CC)c1cccc(N)c1 | -5% | 0% | -9% | 1% | 4% | 1%
c1ccc2cc(OCc3nc4ccccc4[nH]3)ccc2c1 | 1.9µM* | 2.2µM* | 2.8µM* | ? | 2µM* | ?
COc1ccc(-c2[nH]c(-c3ccccc3)nc2SCC(=O)NC2CCCC2)cc1 | -4% | 0% | -6% | 1% | -5% | ?
COC(=O)c1ccccc1NC(=O)c1cnn2c(C(F)F)cc(C3CC3)nc12 | -1% | -1% | 7% | -35% | -5% | ?
CCOc1cccc(-c2c(C(=O)N/N=C(\C)c3cccs3)nnn2-c2nonc2N)c1 | -1% | -9% | / | -6% | 11% | 16µM*
O=C(Nc1cccc(-c2nn[nH]n2)c1)c1ccc(Br)s1 | 12µM* | 1% | / | -1% | 27% | ?
Cc1ccc(OCc2ccc(Br)cc2)c([N+](=O)[O-])n1 | 5.4µM* | 2.2µM* | 10µM* | 7.3µM* | 1µM* | ?
SMILES | FLuc counter | NPC1 promoter act | SMN2 splice up | ELG1 genotoxic | Rab9 prom act | ELG1 repair inh
C[C@@H]1CC=C[C@H]2[C@H]1C(=O)N(Cc1ccccc1)[C@H]2c1ccc(-c2cc3ccccc3s2)cc1F | 1.7µM* | ? | / | ? | ? | ?
CC(C)CN(CC(C)C)C(=O)CN1C(=O)NC2(CCc3ccccc3C2)C1=O (stereo unspecified) | 0% | 0% | / | -1% | 0% | -13%
COC(=O)/C=C1/SC(=NC(=O)c2ccc(OC)cc2)NC1=O | 27µM* | 0% | / | 3% | 1% | 6%
COc1ccc(OCc2cc(C(=O)N3CCN(CC(=O)N(C)C)CC3)no2)c(Cl)c1 | -19% | -1% | / | 6% | 8% | 0%
Cc1snc(SCC(=O)c2ccc([N+](=O)[O-])cc2)c1C#N | ? | ? | ? | 11% | ? | ?
O=C(Cn1c(COc2ccc(Cl)cc2)nc2ccccc21)NCC(F)(F)F | ? | -3% | 12% | 3% | 13% | 11%
Oc1ccc(N=Nc2c(O)ccc3ccccc23)cc1 | 27µM* | 16% | -21% | -1% | 11% | 20%
COc1ccc(C2C(C#N)=C3NC(=O)c4c(sc5c4CCCCC5)N3C3=C2C(=O)CC(C)(C)C3)cc1 (stereo unspecified) | 3% | -3% | -23% | -9% | -2% | ?
c1ccc2c3c(cc(N4CCOCC4)c2c1)OC1(N2CCOCC2)CCCCC1O3 (stereo unspecified) | 0% | 1% | 22µM* | -15% | 3% | ?
COc1cc(OC)cc(C(=O)NNC(=O)CN2C(=O)NC(C)(c3ccccc3)C2=O)c1 (stereo unspecified) | 3% | 3% | / | -4% | -2% | 11%
Cn1cnnc1SCC(=O)Nc1ccc2nc(SCc3ccccc3)sc2c1 | 11µM* | 3.5µM* | -9% | ? | ? | ?
Cc1ccc2nc(SCC(=O)Nc3ccc(C#N)cc3)[nH]c2c1 | -8% | / | -11% | / | / | /
O=C(CSc1ncccn1)c1ccccc1Br | ? | 1% | 13µM* | 17% | 3% | ?
CCOc1ccc(NS(=O)(=O)c2ccc3[nH]cc(C(=O)NCc4ccco4)c(=O)c3c2)cc1 | -7% | / | 23% | / | / | /
Cc1ccc(-n2ncc3c(N4CCN(c5ccc(F)cc5)CC4)ncnc32)cc1 | 0% | / | / | / | / | /
CCOc1ccc(-c2cc(C(=O)NCCCn3ccnc3)c3ccccc3n2)cc1 | 6µM* | 11% | 21% | -8% | 19% | 2%
Cc1cc(NC(=O)c2ccco2)ncc1NC(=O)Cc1ccccc1 | 17µM* | ? | 8% | 17% | 3.2µM* | ?
